# Reference: the supplement of paper PMC8728848
# This excerpt belongs to a sample that is enriched for the strongest signals.
# B1: RS-IIL (Ralstonia solanacearum) (protein)
# chain: AQQGVFTLPANTSFGVTAFANAANTQTIQVLVDNVVKATFTGSGTSDKLLGSQVLNSGSGAIKIQVSVNGKPSDLVSNQTILANKLNFAMVGSEDGTDNDYNDGIAVLNWPLG
# What was measured:
# Experiment in all cases: glycan array binding signal (z-score within array); higher = stronger binding
# Conditions in all cases: glycan notation: IUPAC condensed, linker removed
# [1] = target: Fuc(a1-2)Gal(b1-3)GalNAc(b1-4)[Neu5Ac(a2-3)]Gal(b1-4)Glc
# Outline: (§1)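 Arrays were curated from the Consortium for Functional Glycomics database, 3228 in total, and kept only where the protein sequence was available. Binding is expressed as a within-array Z-score. This score was averaged across arrays of the same protein sequence at different concentrations or buffers and across linkers, and negative values can be read as non-binding.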
# [2] = target: Fuc(a1-2)[GalNAc(a1-3)]Gal(b1-4)[Fuc(a1-3)]GlcNAc
# Outline: as §1
# [3] = target: Gal(b1-3)GlcNAc(b1-3)Gal(b1-4)GlcNAc
# Outline: as §1
# [4] = target: Gal(b1-4)GlcNAc(b1-3)[Gal(b1-4)GlcNAc(b1-6)]GalNAc
# Outline: as §1
# Gal3S6S(b1-4)GlcNAc6S = target: Gal3S6S(b1-4)GlcNAc6S
# Outline: as §1
# Glc(a1-4)Glc = target: Glc(a1-4)Glc
# Outline: as §1
# [5] = target: GlcNAc(b1-4)Gal(b1-4)GlcNAc
# Outline: as §1
# [6] = target: Man(a1-2)Man(a1-2)Man(a1-3)Man
# Outline: as §1
# [7] = target: Man(a1-2)Man(a1-2)Man(a1-6)[Man(a1-3)]Man
# Outline: as §1
# [8] = target: Man(a1-2)Man(a1-3)[Man(a1-6)]Man(a1-6)[Man(a1-2)Man(a1-3)]Man(b1-4)GlcNAc(b1-4)GlcNAc
# Outline: as §1
# [9] = target: Man(a1-3)[Man(a1-6)]Man(b1-4)GlcNAc(b1-4)GlcNAc
# Outline: as §1
# [10] = target: Neu5Ac(a2-3)Gal(b1-4)[Fuc(a1-3)]GlcNAc(b1-3)Gal(b1-4)GlcNAc
# Outline: as §1
# Neu5Ac(a2-8)Neu5Ac = target: Neu5Ac(a2-8)Neu5Ac
# Outline: as §1
binder,measurement,setting,value
B1,glycan array binding signal (z-score),[1],0.021
same,glycan array binding signal (z-score),[2],0.302
same,glycan array binding signal (z-score),[3],-0.381
same,glycan array binding signal (z-score),[4],-0.389
same,glycan array binding signal (z-score),Gal3S6S(b1-4)GlcNAc6S,-0.385
same,glycan array binding signal (z-score),Glc(a1-4)Glc,-0.266
same,glycan array binding signal (z-score),[5],-0.389
same,glycan array binding signal (z-score),[6],4.58
same,glycan array binding signal (z-score),[7],5.58
same,glycan array binding signal (z-score),[8],4.71
same,glycan array binding signal (z-score),[9],4.76
same,glycan array binding signal (z-score),[10],-0.268
same,glycan array binding signal (z-score),Neu5Ac(a2-8)Neu5Ac,-0.388
